The campaign covered roughly 300,000 compounds. About 3,600 (1.2%) were called active. The list comes from a sample in which actives are over-represented; it also holds similar structures and randomly drawn compounds. Unmarked numbers belong to inactive results. No stated cut-off is given here; in the data, active means activation above about 30% (passing the limit was not always enough); inconclusive means no clear call, values can overlap the other calls.
assay: Wnt/beta-catenin pathway activators, primary screen, cell-based, plate reader, single point (AID 743398); conditions: Wnt/beta-catenin reporter cell assay, activator, at 9.35 µM, hits give high values;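 further: 0% = neutral control wells and 100% = positive control wells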

SMILES	activation
COc1ccc(C2=CN(Cc3ccccc3)C(c3ccc(OC)cc3)CC2=O)cc1 (stereo unspecified)	-3.3%
Cc1ccnc(NC(=O)CCNS(=O)(=O)c2ccc(C)c(C)c2)c1	35.8% (active)
C=CCOc1ccc(/C=C2/C(=O)ON=C2C)cc1OCC	-0.78%
COc1ccc(-c2ccc(CN3C(C(C)C)C(=O)N(Cc4cn(CC5CCCCC5)nn4)CCS3(=O)=O)cc2)cn1 (stereo unspecified)	-0.388%
CC(NC(=O)COC(=O)c1cc(=O)[nH]c2ccccc12)c1ccccc1 (stereo unspecified)	-11.1%
CC(C)c1cc(C(=O)N(C)C2CCCN(Cc3ccccc3F)C2)n(C)n1 (stereo unspecified)	-4.84%
O=C(/C=C/c1ccc(N2CCOCC2)cc1)c1ccccc1	38.7% (active)
CC(=O)c1cnc(-c2ccccc2)s1	2.94%
CC(C)c1cc(C(=O)NC2CCCCCC2)c2ccccc2n1	-2.8%
Cc1ccc(S(=O)(=O)NCCC(=O)Nc2cccc(S(N)(=O)=O)c2)cc1C	-1.96%
COc1ccc(Cl)cc1S(=O)(=O)N1CCC(O)(c2ccc(Cl)cc2)CC1	61.9% (active)
CSc1ccc(CN2CCC2(C)C(=O)NCc2ccccc2Br)cc1 (stereo unspecified)	-0.564%
CCOc1ccc2[nH]c(=S)sc2c1	6.79%
C=CCN=C1NC(c2cccc(C(F)(F)F)c2)C(C(=O)OC)=C(C)N1C (stereo unspecified)	1.05%
O=C(CSc1nc2ccc([N+](=O)[O-])cc2[nH]1)c1ccc(Cl)cc1	-2.13%
O=[N+]([O-])c1ccccc1N/N=C1\CCc2ccccc21	47.7% (active)
Cc1cccc(N2O[C@H]3C=CC2CCCC3)n1	-7.04%
Cc1ccc(C(=O)NCC(=O)O)s1	0.419%
c1ccc(CNCc2ccc(CNCc3ccccc3)cc2)cc1	0.235%
COc1ccc(SSc2ccc(OC)cc2C(=O)O)c(C(=O)O)c1	-2.15%
Cc1cccc(C(=O)C(O)(c2ccccc2)C2CCCCC2=O)c1 (stereo unspecified)	-5.91%
O=C(/C=C/c1ccc([N+](=O)[O-])o1)NNC(=O)c1ccc(F)cc1	37.2% (active)
Nc1[nH]c(C(=O)c2ccc(Br)cc2)c(-c2ccc3c(c2)OCO3)c1C(=O)NCCc1c[nH]c2ccccc12	0.212%
O=C1Nc2ccccc2NC(c2ccc3c(c2)OCO3)=C1N(Cc1ccc(F)cc1)C(=O)c1ccco1	-2.97%

SMILES	activation
O=C1c2ccccc2NC(c2ccccn2)N1NS(=O)(=O)c1ccccc1 (stereo unspecified)	31% (active)
Cc1ccc(-c2cnc(C(O)c3cc(Cl)cc(Cl)c3)[nH]2)cc1 (stereo unspecified)	-5.54%
Nc1ccc(N=Nc2ccccc2Cl)c(N)n1	37.3% (active)
CCOC(=O)Cn1c2c(n(-c3ccc(F)cc3)c1=O)C=C(c1ccccc1)[C@@H](C)C(C(=O)N(C)C1CCCCC1)=C2	-5.16%
O=C(c1ccc(Cl)cc1)n1cnc2ccccc21	0.992%
Cc1cccc(OCC(=O)NCCCNC(=O)c2ccccn2)c1	-0.523%
Cc1nc2c(OCc3ccc(Cl)cc3Cl)cccn2c1N(C)CC1CC1	-3.96%
Cn1cnnc1SCC(=O)Nc1ccc(N2CCOCC2)cc1	-1.68%
O=C(O)c1ccccc1CSc1nc2ccccc2s1	2.11%
O=C(CSc1cccc[n+]1[O-])c1ccc(-c2ccccc2)cc1	10.1%
CCOC(=O)C(=O)C1C(=O)Nc2ccccc21 (stereo unspecified)	3.02%
CC(C)Cc1cc(C(=O)NCCc2ccccc2)no1	28.6%
CCOC(=O)CNC(=O)N(C)[C@H]1C[C@H]2c3[nH]c4c(-c5ccc6c(c5)OCO6)cccc4c3CCN2C(=O)[C@H]1[C@H](C)O	-4.82%
O=C(Nc1ccccc1)c1ccc2c(c1)OCCCO2	19.2%
COC(=O)c1c(-c2ccc(OC)cc2)c2c(c3c4ccccc4n(S(=O)(=O)c4ccc(C)cc4)c13)C(=O)N(C)C2	-6.59%
CC1(C)OC(=O)C2=C(C[C@@H](C3CCCC3)O[C@@H]2c2ccc(Cl)cc2)O1	-1.11%
O=C(Nc1ccncc1)c1cc2ccccc2o1	-4.19%
CCOC(=O)N1CCC(Nc2c(NCCCN3CCN(c4ccc(OC)cc4)CC3)c(=O)c2=O)CC1	33.6% (active)
CCN(CC)CCCNC(=O)COc1ccc2oc3c(c2c1)CCCC3	-0.131%
CCCNC(=O)C1(C)CCN(Cc2csc(-c3ccc(Cl)cc3)n2)C1 (stereo unspecified)	-1.95%
COc1cccc(-c2nc3cc(C)ccc3o2)c1	40.6% (active)
CC1(C)CC(=O)C=C(c2ccc(COC(=O)c3cc(F)cc(F)c3)cc2)C1=O	0.449%
CCCCOCCCNC(=O)C[C@@H]1C[C@@]2(C(=O)OCC)CCCC=C2N(CCC2=CCCCC2)C1=O	-4.42%
CC(=O)C1=C(C)N(Cc2ccccc2)C(=S)NC1c1cccc(Br)c1 (stereo unspecified)	-4.75%

SMILES	activation
O=C1N/C(=N\N=C\c2ccco2)SC1Cc1ccc(F)cc1 (stereo unspecified)	1.16%
COc1ccc(NC(=O)C2Cc3c(-c4cccc(NC(C)=O)c4)ccnc3O2)cc1OC (stereo unspecified)	-0.676%
O=[N+]([O-])c1cccc(C=NN=Cc2ccccc2O)c1	68% (active)
CCCOc1ccc(F)cc1-c1cc(C(=O)Nc2ccc(F)c(Cl)c2)[nH]n1	-0.991%
Cn1c(NC(=O)c2ccccc2)nc2ccccc21	19.2%
CC(C)Nc1ccc(-n2nc3ccccc3[n+]2[O-])cc1	40.2% (active)
COc1ccc2nc(-c3ccccn3)ccc2c1	1.79%
CN(Cc1ccccc1)C(=O)c1cccc(C(=O)N(C)Cc2ccccc2)c1	1.74%
CN(C)c1ccnc2sc(C(=O)c3ccccc3)c(N)c12	79.3% (active)
OC(c1ccc(Cl)cc1)c1ncc(-c2ccc(Cl)cc2)[nH]1 (stereo unspecified)	0.492%
Cc1ccc(C(=O)CSc2nnc(Cn3nnc4ccccc43)n2C)cc1	-0.352%
Cn1cccc1C(=O)OCC(=O)NCCc1ccccc1	15.6%
Nc1ncnc2c1ncn2[C@@H]1O[C@H](C(=O)N[C@@H](CCc2ccccc2)C(=O)N2CCCN(Cc3cccs3)CC2)[C@@H](O)[C@H]1O	2.88%
O=C(NC(=O)N1CCSCC1)c1c(Cl)cccc1Cl	31.3% (active)
N#CC1=C(N)N(c2ccccc2)C2=C(C(=O)CCC2)C1c1ccccc1 (stereo unspecified)	-0.648%
CN(C)S(=O)(=O)c1cc(C(=O)Nc2ccn(C)n2)c(Cl)cc1Cl	1.22%
COc1ccccc1Cc1c(-c2ccc(F)cc2)nc2ccc(C)cn12	13%
Oc1ccc(CN2CCN(c3ncccn3)CC2)cc1	-0.601%
O=C(NC1CCCCCCC1)c1cccs1	9.38%
O=c1[nH]c(-c2ccccc2)cn1C1CCN(Cc2ccc(-c3nc4ccc(F)cc4nc3-c3ccccc3)cc2)CC1	0.441%
COc1cc2ccc(C(C)=O)c(O)c2cc1OC	10.2%
O=C1c2ccccc2NC(c2ccccc2O)N1NS(=O)(=O)c1ccccc1 (stereo unspecified)	-0.668%
Cc1nonc1NC(=O)CSc1nc2ccccc2cc1C#N	24.4%
O=C(CNC(=O)c1ccccc1F)c1ccc(Br)cc1	39% (active)

SMILES	activation
O=C(CSc1nc2cccc(F)c2c(=O)n1-c1ccccc1)Nc1ccc2c(c1)CCC2	-0.606%
CC(=O)c1ccc(Nc2nc(C(N)c3ccccc3Cl)cs2)cc1 (stereo unspecified)	-4.58%
CN=c1scc(-c2cc(OC)ccc2OC)n1/N=C/c1c(C)[nH]c2ccccc12	68.5% (active)
Cc1nn(-c2ccccc2)c(-n2cccc2)c1C(=O)O	-0.442%
O=C(C(=O)N1CCC(CNS(=O)(=O)Cc2ccccc2)CC1)c1cc2ccccc2o1	-4.41%
O=C(c1ccc(N2CCOCC2)c([N+](=O)[O-])c1)N1CCN(c2ccccc2F)CC1	-6.11%
Cc1ccc(NC(=O)c2csc3c2CCCC3)cc1	33.5% (active)
COc1ccccc1N(C(=O)Cn1nnc2ccccc21)C(C(=O)NCc1ccco1)c1ccc(C)o1 (stereo unspecified)	-2.2%
Cc1ccc(C(=O)N/C(=C/c2cccs2)C(=O)NCC2CCCO2)cc1 (stereo unspecified)	-12.8%
O=S(=O)([N-]c1nc2ccccc2nc1-[n+]1ccc(Cc2ccccc2)cc1)c1ccc(Br)s1	88.3% (active)
Cc1cc(C(=O)COc2ccccc2Cl)c(C)n1C1CC1	-1.86%
COC(=O)c1ccc(-n2cnc3ccccc32)nc1	41.6% (active)
O=C(Nc1ccccc1N1CCOCC1)c1csc2c1CCCC2	3.53%
COc1ccc(-c2cc3ncccc3cn2)cc1	50.1% (active)
Cc1csc(NC(=O)C2=COCCO2)n1	5.46%
Cc1ccc(S(=O)(=O)N2[C@@H](Cc3ccccc3)CO[C@H]2CC(=O)OCc2ccccc2)cc1	-1.94%
CCNc1nc(NCC)nc(N/N=C/c2ccc(O)c(OC)c2)n1	-3.98%
CCOC(=O)[C@]12CCC=C1N(Cc1cccc3ccccc13)C(=O)[C@H](CC(=O)NCc1cccc(C(F)(F)F)c1)C2	-1.93%
Cn1c(CCN2CCN(c3ccccn3)CC2)nc2cc(NS(=O)(=O)c3ccc(F)cc3)ccc21	-2.6%
CC1CCCN(c2cccc3c2S(=O)(=O)N(Cc2ccc(F)cc2)[C@@H](C)[C@H](c2ccccc2)O3)C1 (stereo partly specified)	-2.02%
CCCCNc1cccc2c1S(=O)(=O)N[C@@H](C)CO2	-1.25%
O=Cc1ccc(Oc2cccc(C(F)(F)F)c2)nc1	0.99%
CC(C)Nc1ncnc2c1ncn2[C@H]1CN(Cc2ccncc2)C[C@@H](CO)O1	-2.99%
COC(=O)c1ccc2nc(-c3ccc(Cl)cc3)c(Cc3cccc(F)c3)n2c1	11.3%

Source: PubChem BioAssay AID743398 (Broad Institute, 2014)
